NALP1 inh: NALP1 inhibition | S. cerevisiae NALP1/ASC/caspase-1 growth, X-gal OD620, 72 h | inhibition, % at 10 µM | 280,000 compounds, 0.61% hits; in the data active = inhibition mostly above about 24%, no sharp cut-off; inactive = mostly below about 32%
NR3A LBD binder: modulates the human NR3A ligand-binding domain; NR3A LBD differential scanning fluorimetry, Tm shift; 0% = protein alone, 100% = glycine-bound protein; Tm shift relative to glycine control, % at 25 µM; 340,000 compounds, 2.5% hits; AID 1259313;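 active = melting temperature shift of at least 10% of the positive control shift, at one fixed dose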
CR mimetic SO: lowers age-related superoxide in aged yeast cells; S. cerevisiae aged cells, superoxide DHE fluorescence; hits give low values; superoxide response (% of plate mean), % at 10 µM; 330,000 compounds, 0.18% hits;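 active = superoxide response under a set limit, about three screen SD below normal, cut at about 65% in these data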;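 note: yeast aged for seven days with compound at 30 °C before DHE staining; 100% = average MFI of all compound-treated wells on the plate with controls excluded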
dFosB activator: activators of mouse delta FosB homodimer; AID 493131; 340,000 compounds, 0.99% hits; activation, % at 25 µM; P13346; purified delta FosB, TAMRA-CDK5 oligo fluorescence polarization; percent of positive-control signal above neutral wells;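 active = mean activation above about 17%, with every replicate also reaching it, limit read from the data, passing the limit was not always enough; inconclusive = only one of the two conditions met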
Target sequence (P13346 whole entry, looked up): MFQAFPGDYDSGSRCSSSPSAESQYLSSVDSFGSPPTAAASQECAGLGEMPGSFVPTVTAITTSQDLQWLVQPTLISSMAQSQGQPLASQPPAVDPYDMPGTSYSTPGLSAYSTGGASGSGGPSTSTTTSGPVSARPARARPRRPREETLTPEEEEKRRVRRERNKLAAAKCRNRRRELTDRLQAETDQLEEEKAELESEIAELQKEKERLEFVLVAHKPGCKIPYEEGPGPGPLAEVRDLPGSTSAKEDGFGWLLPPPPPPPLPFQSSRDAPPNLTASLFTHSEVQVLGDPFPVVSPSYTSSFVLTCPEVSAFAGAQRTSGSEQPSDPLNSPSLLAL
UBC13 polyUb: blocks human UBC13 polyubiquitin chain formation; P61088; TR-FRET; inhibition, % at 20 µM; 330,000 compounds, 0.47% hits; AID 485273; in the data active = inhibition above about 45%, passing the limit was not always enough; inconclusive = no clear call, values can overlap the other calls
Target sequence (P61088 whole entry, looked up): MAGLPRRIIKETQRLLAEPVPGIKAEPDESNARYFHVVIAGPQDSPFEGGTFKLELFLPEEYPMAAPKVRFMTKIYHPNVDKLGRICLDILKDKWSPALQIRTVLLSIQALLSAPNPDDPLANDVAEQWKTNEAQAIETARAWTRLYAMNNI
Starred values were filed as active, the others as inactive; ? = inconclusive; / = no result shown. Compounds with a hit are over-represented: about 4.3% of the library has one in this group of screens.

SMILES	NALP1 inh	NR3A LBD binder	CR mimetic SO	dFosB activator	UBC13 polyUb
CCN(CC)S(=O)(=O)c1ccc(S(=O)(=O)Nc2ccc3c(c2)oc2ccccc23)cc1	26.4	24.0*	99.9	-7.2	0.2
O=S(=O)(Nc1nc2ccccc2nc1N1CCc2ccccc2C1)c1ccc(Cl)cc1	/	9.7	98.2	-6.8	-33.3
C=CCNC(=O)C1CC2Cn3c(nc4cc5ccccc5cc43)C2N1C (stereo not given)	/	11.5*	100.7	6.5	0.5
Cc1nc(Nc2cccc(O)c2)c2oc3ccccc3c2n1	16.0	3.3	96.4	5.6	0.3
O=c1[nH][nH]c(-c2ccccc2O)c1C(C[N+](=O)[O-])c1ccc(Cl)cc1Cl (stereo not given)	70.5*	-6.4	96.9	-3.7	-10.0
O=S(=O)(c1ccc2[nH]c3c(c2c1)CCCC3)N1CCCCC1	-2.6	-4.1	98.2	0.2	-1.6
CCCOc1ccc(NC(=O)CC2C(=O)N(c3ccc(OCC)cc3)C(=S)N2C2CC2)cc1 (stereo not given)	22.0	-4.5	115.8	?	-9.8
COc1cccc(C(=O)Nc2ccc3ccccc3c2)c1	9.1	30.4*	95.7	-2.7	-1.8
CCCNC(=O)c1nnsc1S(=O)c1ccc(Cl)cc1 (stereo not given)	103.0*	-0.8	/	-4.9	-10.8
COc1cc2c(cc1Cl)/C(=C\CCN(C)C)c1ccccc1S2	40.0	18.0*	119.2	10.3	25.3
O=S(=O)(c1ccc(NC(=S)NCCc2ccccc2)cc1)N1CCOCC1	28.8	23.9*	105.4	-1.5	-5.7
COC(=O)c1cnn(-c2ccc(F)cc2F)c1/C=N/NC(N)=S	/	-1.2	102.1	-0.7	18.4
CC(C)(CN1CCc2ccccc2C1)NS(=O)(=O)c1ccc(Cl)cc1	7.0	0.2	104.4	-2.1	1.3
CC(=O)c1ccc(S(=O)(=O)N(C)CCCC(=O)N(C)Cc2c(F)cccc2Cl)cc1	17.9	-3.9	106.0	-6.1	2.2
CCCCCCCCCCCCCCCC[n+]1cccc2ccccc21	98.5*	38.9*	136.6	-136.1	102.1*
CCOC(=O)C(C#N)=CN1CCNc2ccccc21	/	0.8	/	-9.7	/
CCOC(=O)N1CCC(NC(=O)C2CCN(C(=O)c3cc4sccc4n3CC)CC2)CC1	-5.1	1.3	104.2	-0.1	-3.2
CC(Oc1ccc(Cl)cc1Cl)C(=O)NNC(=O)C(=O)N1CCCC1 (stereo not given)	7.2	4.6	89.0	0.3	9.0
O=C(Nc1cccc(Cl)c1)c1ccc(S(=O)(=O)NCC2CCCO2)cc1 (stereo not given)	2.5	21.1*	105.4	-15.7	10.3
COC(=O)c1ccccc1N1C(=O)C2C(C1=O)C1C=CC2C12CC2 (stereo not given)	0.7	0.5	57.4*	-5.3	-4.9
Cc1[nH]nc(-c2ccc(OCc3cnn(-c4ccccc4)c3)cc2O)c1Oc1ccc(F)cc1	2.6	20.3*	102.0	-7.6	-1.7
Nc1nc(NCCCN2CCOCC2)nc(Nc2cccc(Cl)c2)c1[N+](=O)[O-]	8.2	-11.7	110.8	63.3*	14.5
CCCCC1C(=O)NN(c2ccccc2)C1=O (stereo not given)	/	0.2	/	2.3	/
COc1ccc2cc1Oc1ccc(cc1)CC1c3c(cc(OC)c4c3Oc3cc5c(cc3O4)CCNC5C2)CCN1C (stereo not given)	/	-8.3	88.6	1.9	110.1*
CCN(CC)S(=O)(=O)c1ccc(Cl)c(NC(=O)c2ccccc2C)c1	0.9	4.8	98.1	-13.8	-12.4
SMILES	NALP1 inh	NR3A LBD binder	CR mimetic SO	dFosB activator	UBC13 polyUb
Oc1ccc(/C=N/Nc2nc(-c3ccc(Cl)cc3)cc(C(F)(F)F)n2)cc1	25.8	31.6*	87.9	-6.7	-1.6
O=C(CN1CCCC1)Nc1ccc([N+](=O)[O-])cc1	11.7	0.1	138.5	-1.1	-3.0
COc1ccc(NC(=O)CSc2nnc(C3CCCCC3)n2N)c(OC)c1	11.1	-1.9	97.8	-1.4	2.6
Cc1cc(S(=O)(=O)N2CCOCC2)ccc1OCC(=O)Nc1ccc(F)cc1	18.6	-0.2	111.1	-7.1	5.9
Cc1cc(Nc2cccc(O)c2)c2ccccc2n1	-2.2	/	96.2	/	-1.6
Oc1ccccc1-c1nc(NCc2ccco2)c2ccccc2n1	22.0	13.8*	104.1	-0.5	13.0
COc1ccc(NC(=O)Nc2sc(=S)n(C)c2C)cc1	6.5	23.9*	104.5	-5.9	6.4
O=C(NCc1ccccc1)c1cc2ccc(O)cc2oc1=O	3.0	-0.2	97.3	-2.8	13.4
C/C(=N\NC(=S)Nc1ccccc1C)c1ccc(O)cc1	-18.1	-8.1	99.1	-0.9	49.6*
Cc1c(NC(=S)NC(NC(=O)C(C)C)C(Cl)(Cl)Cl)c(=O)n(-c2ccccc2)n1C (stereo not given)	20.9	-7.2	96.3	-2.1	-13.7
Cc1csc2nc(COC(=O)c3ccc(Cl)c([N+](=O)[O-])c3)cc(=O)n12	/	2.8	103.4	-7.5	-5.3
Cc1ccc(Oc2ccc(C(=O)NC3CCSC3=O)cn2)cc1 (stereo not given)	4.6	11.0*	91.8	0.2	2.6
O=C(CSc1nnc(-c2cccs2)n1-c1ccccc1)N1CCCC1	9.1	11.1*	92.6	-6.1	16.0
COc1cccc(/C=N/NC(=O)c2c(C)nc3ccc(Cl)cn23)c1O	6.2	-2.0	91.6	-1.3	-12.9
COc1ccc(C2(C)NC(=O)N(CC(=O)Nc3ccc(-c4nc5ccc(C)cc5s4)cc3)C2=O)cc1 (stereo not given)	-4.1	-1.4	109.2	13.4	-3.8
Cn1c(=Nc2ccc(N3CCOCC3)cc2)ccc2ccccc21	-2.2	-2.5	92.3	-4.4	-1.7
Cc1cccc(C(=O)Nc2nc3ccc(S(C)(=O)=O)cc3s2)c1	-2.8	0.7	101.8	-3.6	3.4
CCOC(=O)c1cccc(NC(=O)CCNS(=O)(=O)c2cc(Br)cnc2N)c1	6.7	-10.1	76.9	-2.0	1.2
CCOc1ccc(NC(=O)N2CCc3ccccc3C2)cc1	-3.1	-1.2	93.0	-1.4	1.3
COc1ccc(NC(=O)COc2ccc(C)c(C)c2)cc1S(=O)(=O)N1CCCCC1	/	-3.6	102.0	-16.0	-4.3
O=C1CCCC/C=C\C[C@H](CC(=O)N(CCO)Cc2ccccc2)C(=O)NCCO1	/	0.7	84.8	0.5	6.6
COc1ccc(Nc2nc(-c3ccccc3)nc3ccccc23)cc1S(=O)(=O)N1CCOCC1	/	10.7*	118.6	?	23.3
Cc1nc(Nc2cccc(F)c2)c2oc3ccccc3c2n1	24.7	27.5*	92.2	-23.5	11.7
CN1C(=O)/C(=C/c2cc(N=Nc3ccccc3)ccc2O)SC1=S	-11.9	372.4*	110.8	-10.1	-50.7
O=C(Nc1ccccc1)Nc1ccc(Nc2ccccc2)cc1	/	29.2*	80.8	/	5.8
Cn1nc(C(=O)OCC(=O)Nc2ccc(SC(F)F)cc2)c2ccccc2c1=O	/	-6.3	120.8	-24.3	-3.6
C=CCn1c(SCC(=O)Nc2cc(C)on2)nc2sc(C)c(C)c2c1=O	7.8	20.8*	106.5	2.5	-4.5
CC1CCN(C(=O)COC(=O)c2ccc(Br)o2)CC1	33.8*	-1.5	90.0	4.7	-1.9

Screening data from PubChem BioAssay.
